This is an account of results in ChEMBL document CHEMBL4513139, “CO-ADD screening of University of Strathclyde (UK) compounds”.

Broadly, the Inhibition is the relative decrease from the control value, in per cent.

Results with a measured potency or affinity are listed apart.

The test system of this assay is Cryptococcus neoformans. The settings on record: Concentration 32 ug.mL-1; ASSAY_TEST Inhibition of Fungal Growth; detection method Resazurin; Absorption (OD600-OD570); plate type 384well; NBS; CORNING #3640. In general terms: Resazurin is reduced to fluorescent resorufin, in cell work by metabolically active cells.
Take `COc1ccc(/C=C(/C(=O)Nc2cc(C(=O)Nc3cc(C(=O)NCCCN(C)C)n(C)c3)n(C)c2)c2ccc(OC)cc2)cc1.O=C(O)C(F)(F)F`: the Inhibition is listed as -5.3%.

On to `COc1cccc(C(=N)Nc2cc(C(=O)Nc3cc(C(=O)Nc4cc(C(=O)NCCCN(C)C)n(C)c4)n(C)c3)n(C)c2)c1.O=C(O)C(F)(F)F.O=C(O)C(F)(F)F`, for which the Inhibition was -103.02%.

With `COc1ccc(CC(=O)Nc2cc(C(=O)Nc3cc(C(=O)Nc4cn(CCCN(C)C)cn4)n(C)c3)n(C)c2)cc1.O=C(O)C(F)(F)F`, the Inhibition is given as -97.5%.

Consider `Cc1ncc(Cn2cc(CCO)nn2)c(N)n1`, for which the Inhibition is -50.84%.

On to `Cc1ncc(Cn2cc(CCCN)nn2)c(N)n1.Cl`, for which the Inhibition is given as -41.75%.

`COc1cccc(C(=N)Nc2cc(C(=O)Nc3cc(C(=O)Nc4cn(CCCN(C)C)cn4)n(C)c3)n(C)c2)c1.O=C(O)C(F)(F)F.O=C(O)C(F)(F)F`: the Inhibition is -90.24%.

In the case of `CCOC(=O)CCC(NC(=O)c1ccc(NCc2cn(Cc3cnc(C)nc3N)nn2)cc1)C(=O)OCC` (stereo not drawn), the Inhibition is -67.67%.

`Cn1cc(NC(=O)c2cc(NC(=O)CCC(=O)O)cn2C)cc1C(=O)NCCN1CCOCC1.O=C(O)C(F)(F)F`: the Inhibition is -38.65%.

Turning to `CN(C)CCCNC(=O)c1cc(NC(=O)c2cc(NC(=O)c3cc(NC(=N)N)cn3C)cn2C)cn1C.O=C(O)C(F)(F)F.O=C(O)C(F)(F)F`, the Inhibition is recorded as -105.56%.

As for `Cc1ncc(CNc2cccc(F)c2)c(N)n1`, the Inhibition is -50.34%.

`COc1cccc(C(=N)Nc2cc(C(=O)Nc3cc(C(=O)Nc4cc(C(=O)NCCCN5CCOCC5)n(C)c4)n(C)c3)n(C)c2)c1.O=C(O)C(F)(F)F.O=C(O)C(F)(F)F`: the Inhibition is -103.93%.

For `CC(=N)Nc1cc(C(=O)Nc2cc(C(=O)Nc3cc(C(=O)NCCN4CCOCC4)n(C)c3)n(C)c2)n(C)c1.O=C(O)C(F)(F)F.O=C(O)C(F)(F)F`, the Inhibition is given as -100.58%.

Turning to `CC(C)CCc1sc(NC(=O)c2cc(NC(=O)c3ccc(/C=C/c4cc5ccccc5nc4Cl)cc3)cn2C)nc1C(=O)NCCN1CCOCC1.O=C(O)C(F)(F)F`, the Inhibition is given as -70.82%.

With `CC(C)CCn1cc(NC(=O)c2cc(NC(=O)c3cc(NC(=N)c4ccccc4)cn3C)cn2C)cc1C(=O)NCCCN(C)C.O=C(O)C(F)(F)F.O=C(O)C(F)(F)F`, the Inhibition is reported as -53.65%.

As to `Cn1cc(NC(=O)c2cc(NC(=O)c3sc(N)nc3C(F)(F)F)cn2C)cc1C(=O)NCCC(=N)N.O=C(O)C(F)(F)F`, the Inhibition was -104.75%.

Turning to `COCCOC1CCN(C(=O)c2cc(NC(=O)c3cc(NC(=O)c4ccc(/C=C/c5ccc(OC)cc5)cc4)cn3C)cn2C)CC1.O=S(=O)(O)O`, the Inhibition amounted to 97.19%.

As for `COC(=O)c1ccc(C(=O)Nc2cc(C(=O)Nc3cc(C(=O)NCCC(=N)N)n(C)c3)n(C)c2)cc1.O=C(O)C(F)(F)F`, the Inhibition is recorded as -78.85%.

Take `COCCOC1CCN(C(=O)c2cc(NC(=O)c3cc(NC(=O)c4ccc(/C=C/c5cnc6ccccc6c5)cc4)cn3C)cn2C)CC1`: the Inhibition worked out at 112.33%.

For the molecule `CC(=O)Nc1cc(C(=O)Nc2cc(C(=O)Nc3cc(C(=O)NCCCN(C)C)n(CCC(C)C)c3)n(C)c2)n(C)c1.O=C(O)C(F)(F)F`, the Inhibition is reported as -102.49%.

With `COC(=O)CCC(=O)Nc1cc(C(=O)Nc2cc(C(=O)NCCC(=N)N)n(C)c2)n(C)c1.O=C(O)C(F)(F)F`, the Inhibition is listed as -68.45%.

In the case of `CC(C)c1sc(N)nc1C(=O)Nc1cc(C(=O)NCCN2CCOCC2)n(C)c1.O=C(O)C(F)(F)F`, the Inhibition is -97.94%.

Regarding `CC(=O)Nc1cc(C(=O)Nc2cc(C(=O)Nc3cc(C(=O)NCCCN(C)C)n(C)c3)n(C)c2)n(C)c1.O=C(O)C(F)(F)F`, the Inhibition was -116.29%.

As for `Cc1ncc(Cn2cc(CCCCO)nn2)c(N)n1`, the Inhibition is on record as -60.21%.

`COC(=O)c1ccc(C(=O)Nc2cc(C(=O)Nc3cc(C(=O)NCCCN(C)C)n(C)c3)n(C)c2)cc1.O=C(O)C(F)(F)F`: the Inhibition is given as -107.28%.

In the case of `Cc1ncc(CNc2ccccc2F)c(N)n1`, the Inhibition is listed as -54.68%.

Regarding `CC(C)CCc1sc(NC(=O)c2cc(NC(=O)c3cc(NC(=O)CCC(=O)O)cn3C)cn2C)nc1C(=O)NCCCN(C)C.O=C(O)C(F)(F)F`, the Inhibition is on record as -103.67%.

For `Cc1ncc(CNc2ccc(C(F)(F)F)cc2)c(N)n1`, the Inhibition is -31.34%.

`Cn1cc(NC(=O)c2cc(NC(=O)c3sc(N)nc3C(F)(F)F)cn2C)cc1C(=O)NCCN1CCOCC1.O=C(O)C(F)(F)F`: the Inhibition was -112.77%.
